The source of these data is PubChem BioAssay (NCATS).

Assay [1] in a line: Quantitative High-Throughput drug screen in 47 multiple myeloma cell lines against the NCATS MIPE library collection: KMS28PE_JCRB cell viability assay (AID 1918983). Further: nearly all actives have a fitted effect of over 35% in size. Further: potency means the concentration at half of the fitted maximal effect. Conditions: KMS28PE multiple myeloma viability, CellTiter-Glo ATP, 48 h; series mostly up to 45.8 µM. The gist of the method:
(§1)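 500 cells/well; MIPE 4.0 drugs pin-transferred; 48 h, 37C, 5% CO2. CellTiter-Glo, 5 min RT, luminescence. Controls: DMSO 100%, media 0%.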
(In general: ATP-based viability assays read luminescence as a measure of living cells.)

Assay [2] is described as follows: Quantitative High-Throughput drug screen in 47 multiple myeloma cell lines against the NCATS MIPE library collection: OCIMY5_PLB cell viability assay (AID 1918988). Further: nearly all actives have a fitted effect of over 65% in size. Further: potency means the concentration at half of the fitted maximal effect. To be noted: OCI-MY5 myeloma viability, ATP luminescence, 48 h; series mostly up to 45.8 µM. In a few lines:
as §1

Assay [3] in a line: Quantitative High-Throughput drug screen in 47 multiple myeloma cell lines against the NCATS MIPE library collection: OPM1_PLB cell viability assay (AID 1918989). Further: nearly all actives have a fitted effect of over 40% in size. Further: potency means the concentration at half of the fitted maximal effect. To be noted: CellTiter-Glo, 48 h; series mostly up to 45.8 µM. In a few lines:
as §1

Assay [4] in a line: Quantitative High-Throughput drug screen in 47 multiple myeloma cell lines against the NCATS MIPE library collection: U266_ATCC cell viability assay (AID 1919864). Further: nearly all actives have a fitted effect of over 35% in size. Further: potency means the concentration at half of the fitted maximal effect. Conditions: U266 myeloma viability, CellTiter-Glo ATP luminescence, 48 h; series mostly up to 45.8 µM. The gist of the method:
as §1

Assay [5] can be described thus: Quantitative High-Throughput drug screen in 47 multiple myeloma cell lines against the NCATS MIPE library collection: PE2_PLB cell viability assay (AID 1919869). Further: nearly all actives have a fitted effect of over 35% in size. Further: potency means the concentration at half of the fitted maximal effect. To be noted: PE2_PLB myeloma cells viability, ATP luminescence, 48 h; series mostly up to 45.8 µM. In a few lines: as §1
Assay [6] in a line: Quantitative High-Throughput drug screen in 47 multiple myeloma cell lines against the NCATS MIPE library collection: PCM6_Riken cell viability assay (AID 1919870). Further: nearly all actives have a fitted effect of over 30% in size. Further: potency means the concentration at half of the fitted maximal effect. Conditions: CellTiter-Glo ATP, 48 h; series mostly up to 45.8 µM. In a few lines: as §1
Assay [7] can be described thus: Quantitative High-Throughput drug screen in 47 multiple myeloma cell lines against the NCATS MIPE library collection: RPMI8226_ATCC cell viability assay (AID 1919871). Further: nearly all actives have a fitted effect of over 30% in size. Further: potency means the concentration at half of the fitted maximal effect. Conditions: RPMI8226 myeloma viability, CellTiter-Glo ATP luminescence, 48 h; series mostly up to 45.8 µM. The gist of the method:
as §1

Assay [8] is described as follows: Quantitative High-Throughput drug screen in 47 multiple myeloma cell lines against the NCATS MIPE library collection: KMS11_JCRBsus cell viability assay (AID 1919873). Further: nearly all actives have a fitted effect of over 50% in size. Further: potency means the concentration at half of the fitted maximal effect. To be noted: KMS11 myeloma viability, CellTiter-Glo ATP luminescence, 48 h; series mostly up to 45.8 µM. The gist of the method:
as §1

Assay [9] in a line: Quantitative High-Throughput drug screen in 47 multiple myeloma cell lines against the NCATS MIPE library collection: XG6_PLB cell viability assay (AID 1919865). Further: nearly all actives have a fitted effect of over 40% in size. Further: potency means the concentration at half of the fitted maximal effect. Conditions: XG6 myeloma viability, CellTiter-Glo ATP luminescence, 48 h; series mostly up to 45.8 µM. In a few lines: as §1
The nature of assay [10]: Quantitative High-Throughput drug screen in 47 multiple myeloma cell lines against the NCATS MIPE library collection: XG1_PLB cell viability assay (AID 1919866). Further: nearly all actives have a fitted effect of over 35% in size. Further: potency means the concentration at half of the fitted maximal effect. To be noted: CellTiter-Glo ATP, 48 h; series mostly up to 45.8 µM. In a few lines:
as §1

Assay [11] can be described thus: Quantitative High-Throughput drug screen in 47 multiple myeloma cell lines against the NCATS MIPE library collection: VP6_DJ cell viability assay (AID 1919867). Further: nearly all actives have a fitted effect of over 40% in size. Further: potency means the concentration at half of the fitted maximal effect. To be noted: ATP luminescence, 48 h; series mostly up to 45.8 µM. In a few lines:
as §1

Assay [12] in a line: Quantitative High-Throughput drug screen in 47 multiple myeloma cell lines against the NCATS MIPE library collection: OPM2_DSMZ cell viability assay (AID 1919872). Further: nearly all actives have a fitted effect of over 30% in size. Further: potency means the concentration at half of the fitted maximal effect. Conditions: OPM2 myeloma viability, CellTiter-Glo ATP luminescence, 48 h; series mostly up to 45.8 µM. The gist of the method:
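Relative luminescence from CellTiter-Glo served as the viability signal, referenced to DMSO-treated (100%) and cell-free medium (0%) controls. Treatment lasted 48 hours at 37C with 500 cells per well.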

Assay [13] is described as follows: Quantitative High-Throughput drug screen in 47 multiple myeloma cell lines against the NCATS MIPE library collection: KMS34_JCRB cell viability assay (AID 1918985). Further: nearly all actives have a fitted effect of over 40% in size. Conditions: KMS34 myeloma viability, CellTiter-Glo ATP luminescence, 48 h; series mostly up to 45.8 µM. In a few lines:
as §1

Assay [14] can be described thus: Quantitative High-Throughput drug screen in 47 multiple myeloma cell lines against the NCATS MIPE library collection: KMS28BM_JCRB cell viability assay (AID 1919874). Further: nearly all actives have a fitted effect of over 35% in size. Conditions: CellTiter-Glo ATP, 48 h; series mostly up to 45.8 µM. The gist of the method: as §1
Assay [15] in a line: Quantitative High-Throughput drug screen in 47 multiple myeloma cell lines against the NCATS MIPE library collection: OCIMY7_PLB cell viability assay (AID 1918987). Further: potency means the concentration at half of the fitted maximal effect; nearly all actives have a fitted effect of over 65% in size. To be noted: OCI-MY7 myeloma viability, CellTiter-Glo ATP, 48 h; series mostly up to 45.8 µM. In a few lines:
as §1

Assay [16] is described as follows: Quantitative High-Throughput drug screen in 47 multiple myeloma cell lines against the NCATS MIPE library collection: SKMM1_PLB cell viability assay (AID 1919863). To be noted: SKMM1 myeloma viability, CellTiter-Glo ATP, 48 h; viability: active compounds read low. The gist of the method:
as §1

The nature of assay [17]: Quantitative High-Throughput drug screen in 47 multiple myeloma cell lines against the NCATS MIPE library collection: UTMC2_PLB cell viability assay (AID 1919868). Further: nearly all actives have a fitted effect of over 55% in size. Conditions: CellTiter-Glo ATP luminescence, 48 h; series mostly up to 45.8 µM. The gist of the method: as §1

Results filed as inconclusive are left out. Calls of active or inactive are those of the source. The call rests on the fitted dose curve; in most records, active means well fitted cell-killing curve with a large enough effect; inconclusive means small, poorly fitted or top-dose-only effect, or effect the other way; inactive means no such curve, though single readings can be large or run the other way.

Consider `CCN(CC)CCn1c(=O)c(Cc2ccc(OC)cc2)nc2ccccc21`, for which the Potency result in [1], in assay [2], in assay [3], in assay [4], in [5] and in assay [6] was “inactive” in each case. For the same molecule, the Potency entry in [7] and in [8] was “inactive” each time.

Take `Cc1ncc([N+](=O)[O-])n1CCO`: the Potency entry in assay [1], in assay [2], in [3], in [9], in [10] and in assay [11] was “inactive” throughout. Besides, the Potency entry in assay [6] and in assay [12] was “inactive” throughout.

On to `Cc1cccc(N(C)C(=S)Oc2ccc3ccccc3c2)c1`, for which the Potency result in assay [1], in assay [13], in [3], in assay [9] and in assay [12] was “inactive” each time. For the same molecule, in assay [4], the Potency is 20.9 µM (active).

Take `CC(=O)[C@H]1CC[C@H]2[C@@H]3CC=C4C[C@@H](O)CC[C@]4(C)[C@H]3CC[C@]12C`: the Potency entry in assay [1], in [13], in assay [3], in [9], in assay [6] and in assay [12] was “inactive” throughout. The Potency entry in [8] and in [14] was “inactive” each time.

As to `C1CCC(C(CC2CCCCN2)C2CCCCC2)CC1` (stereo unspecified), the Potency in assay [1] was 18.7 µM (active); in assay [15], 14.8 µM (active); in assay [2] it was 9.35 µM (active); in assay [3], 10.5 µM (active); in assay [16], 18.7 µM (active); in assay [4] it was 11.8 µM (active). Also, the Potency in assay [9] is 20.9 µM (active); in [10] it was 13.2 µM (active); in [11], 8.33 µM (active); in [5], 18.7 µM (active); in assay [6] it was 10.5 µM (active); in assay [7], 11.8 µM (active). The Potency in assay [8] is 8.33 µM (active).

For `CCCN[C@H]1CCc2nc(N)sc2C1`, the Potency entry in assay [1], in assay [13], in [3], in assay [4], in assay [9] and in assay [5] was “inactive” throughout. For the same molecule, the Potency result in assay [6], in assay [7] and in [8] was “inactive” in each case. In [11], the Potency is 18.7 µM (active).

For `COc1cc2ncnc(Nc3cccc(Cl)c3)c2cc1OC`, the Potency in [1] was 26.4 µM (active); in assay [2] it was 0.264 µM (active); in assay [3] it was 20.9 µM (active); in [4], 0.132 µM (active); in assay [8], 18.7 µM (active). The Potency result in assay [12] was “inactive”.

Take `O=C(O)c1cn(C2CC2)c2cc(N3CCNCC3)c(F)cc2c1=O`: the Potency entry in assay [1], in [13], in assay [3], in assay [4], in assay [9] and in assay [11] was “inactive” throughout. In addition, the Potency result in [6], in assay [7], in [8] and in assay [14] was “inactive” throughout.

As to `CCCCc1oc2ccc(NS(C)(=O)=O)cc2c1C(=O)c1ccc(OCCCN(CCCC)CCCC)cc1`, the Potency was 20.9 µM (active) in assay [1]; 18.7 µM (active) in assay [15]; 4.69 µM (active) in assay [2]; 13.2 µM (active) in [3]; 18.7 µM (active) in assay [16]; 14.8 µM (active) in assay [4]. Moreover, the Potency in [9] was 8.33 µM (active); in assay [11], 7.43 µM (active); in [5], 23.5 µM (active); in assay [6], 11.8 µM (active); in [7], 16.6 µM (active); in assay [12], 23.5 µM (active). The Potency in assay [8] was 11.8 µM (active).

As to `CC(N)C12CC3CC(CC(C3)C1)C2` (stereo unspecified), the Potency entry in [1], in assay [13], in assay [9], in [11], in [6] and in [7] was “inactive” in each case. In addition, the Potency result in [12] and in assay [8] was “inactive” throughout.

As to `NC(=O)c1cccnc1`, the Potency entry in assay [1], in assay [2], in [3], in assay [4], in assay [10] and in assay [11] was “inactive” each time. Further, the Potency entry in [17], in [5], in [8] and in assay [14] was “inactive” throughout. Also, in [9], the Potency is 16.6 µM (active).
